# Assay results published in PubChem BioAssay AID504339 (National Center for Advancing Translational Sciences (NCATS), 2011).
# Screen size: about 390,000 compounds; about 17,000 (4.4%) were called active. Roughly 8% stayed inconclusive and do not appear here. The full list was thinned out, with actives kept by preference. A number with no mark means an inactive call. Calls come from the whole dose curve; as a rule, active = well fitted inhibition curve with a large enough effect; inconclusive = small, poorly fitted or top-dose-only effect; inactive = no such curve, though single readings can be large or run the other way.
# Target: Lysine-specific demethylase 4A (Homo sapiens) (UniProt O75164)
# Assay: qHTS Assay for Inhibitors of JMJD2A-Tudor Domain; note: nearly all actives have a fitted effect of over 50% in size
# Conditions: AlphaScreen JMJD2A-Tudor / H3K4me3 peptide binding; series mostly up to 114 µM; activity change, negative = inhibition: at the top concentration
# Excerpt: JMJD2A is a jumonji-domain-containing lysine demethylase that uses Fe(II) together with 2-OG to effect oxidative demethylation of histones. Methylation is one of many […] modification that affect epigenetic transcription. […] It is proposed that the functions of JmjD2A binding to the histones, is to maintain marks after they are installed and to spread the modifications by […], establishing a self-propagating cycle for rapid methylation over a large area of chromatin. […] Thus, small molecule targeting of the JMJD2A-tudor domain interaction with its target methylhistone mark is expected to enable sophisticated experiments probing the fine regulatory pathways leading to selective demethylation of a given methyllysine locus based on the methylation state of adjacent histone marks. A quantitative high throughput AlphaScreen has been developed to identify small molecule inhibitors based on a protocol published by NCGC and SGC [4].
# Although AlphaScreen has significant advantages with its utility in a variety of epigenetic target assays, the primary screening data provided in this deposition should be used with caution due to the prevalence of screening artifacts. The top compound concentration tested was high (>100uM) in this assay, which increases number of actives and potential artifacts. An AlphaScreen counterscreen is highly recommended to be run against any putative actives to eliminate non-specific artifacts. Alternatively, one can use other AlphaScreen assays in PubChem to filter out promiscuous hits.
# [1] Lee, J. et al. Distinct binding modes specify the recognition of methylated histone H3K4 and H4K20 by JMJD2A-tudor. Nat Struct Mol Biol. 15(1); 109-11. 2008. PMID: 18084306
# [2] Yasgar, et al. Compound Management for Quantitative High-Throughput Screening. JALA. 2008 Apr;13(2):79-89. PMID: 18496600
# [3] Inglese, et al. Quantitative high-throughput screening: a titration-based approach that efficiently identifies biological activities in large chemical libraries. Proc Natl Acad Sci. 1;103(31):11473-8. 2006. PMID: 16864780
# [4] Quinn et al. A homogeneous method for investigation of methyl-dependent protein-protein interactions in epigenetics. Nucleic Acids Res., 38(2):e11. 2010. PMID: […]
# [5] Baell,Holloway. New substructure filters for removal of pan assay interference compounds (PAINS) from screening libraries and for their exclusion in bioassays. J Med Chem. 53(7):2719-40. 2010. PMID: 20131845
# NIH Molecular Libraries Probe Production Network [MLPCN]
# NIH Chemical Genomics Center [NCGC]
# Structural Genomics Consortium (SGC)
# To each well of a 1,536w plate, 2ul of JMJD2A-Tudor (final 100nM) and 1ul biotinylated histone peptide methylated at Lys4 [b-H3(1-18)K4me3] (final 50nM) were added in 1x PBS buffer, pH 7.4, containing 0.01% Tween-20, using a nanoliter dispenser. Formation of a protein-peptide complex proceeded at room temperature for 30 min. A Kalypsys pin-tool transferred 23nl of library compound solution in DMSO to each well. Following a 30 min incubation of the protein-peptide complex with compounds at room temperature, a mixture of 40 µg/mL each streptavidin-coated donor and nickel chelate acceptor AlphaScreen beads (final 10 µg/mL) was added in a 1ul dispense for a final volume of 4ul, followed by a brief centrifugation (1000 rpm, 1 min). Plates were incubated protected from the light for 20 min at room temperature. Microplates were then read on an EnVision multilabel plate reader using the 1,536 plate HTS AlphaScreen aperture (excitation time 80 ms, measurement time 240 ms).
# % is set by controls: 0 for no effect and ±100 for the full control effect; potency is the fitted concentration of half-maximal effect.
# Lysine-specific demethylase 4A (Homo sapiens), sequence (O75164 whole entry, looked up, the tested form may be a part): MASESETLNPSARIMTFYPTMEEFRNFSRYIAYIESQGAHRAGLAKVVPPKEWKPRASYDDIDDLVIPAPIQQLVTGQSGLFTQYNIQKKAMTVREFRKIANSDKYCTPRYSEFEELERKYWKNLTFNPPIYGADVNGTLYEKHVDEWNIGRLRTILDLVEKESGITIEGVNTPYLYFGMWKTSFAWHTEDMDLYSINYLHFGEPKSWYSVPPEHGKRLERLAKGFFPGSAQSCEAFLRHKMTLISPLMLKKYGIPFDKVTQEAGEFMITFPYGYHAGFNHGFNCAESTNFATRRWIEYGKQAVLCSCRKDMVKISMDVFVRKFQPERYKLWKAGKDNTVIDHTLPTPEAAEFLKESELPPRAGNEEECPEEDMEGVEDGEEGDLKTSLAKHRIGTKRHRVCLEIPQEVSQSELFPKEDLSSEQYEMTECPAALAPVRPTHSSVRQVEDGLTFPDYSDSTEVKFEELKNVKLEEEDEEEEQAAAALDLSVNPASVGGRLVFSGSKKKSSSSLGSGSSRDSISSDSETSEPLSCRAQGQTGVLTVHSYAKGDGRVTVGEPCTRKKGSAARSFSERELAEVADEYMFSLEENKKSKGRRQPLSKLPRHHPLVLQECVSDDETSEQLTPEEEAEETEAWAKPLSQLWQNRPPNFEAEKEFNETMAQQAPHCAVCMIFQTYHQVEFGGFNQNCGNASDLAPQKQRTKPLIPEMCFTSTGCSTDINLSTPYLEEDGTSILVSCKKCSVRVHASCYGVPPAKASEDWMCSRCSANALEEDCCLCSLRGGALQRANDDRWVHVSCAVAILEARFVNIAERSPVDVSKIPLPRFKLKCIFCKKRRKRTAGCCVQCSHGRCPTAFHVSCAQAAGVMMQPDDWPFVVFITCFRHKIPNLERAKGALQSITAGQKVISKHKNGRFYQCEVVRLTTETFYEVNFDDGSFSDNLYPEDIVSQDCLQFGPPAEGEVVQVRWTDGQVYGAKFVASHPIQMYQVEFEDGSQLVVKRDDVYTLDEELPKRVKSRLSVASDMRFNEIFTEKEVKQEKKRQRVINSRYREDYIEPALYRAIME
Structure (SMILES),"activity change, negative = inhibition",Potency
COc1cc(NC(=O)Cn2nc(-c3ccc(C)c(C)c3)ccc2=O)cc(OC)c1,-12.3%,–
COc1ccc(Cl)cc1NC(=O)CCn1c(=O)c2cccn2c2ccccc21,-13.8%,–
Cc1cccc(NC(=O)CSC(N)=O)c1C,-8.89%,–
CCCCCC(=O)NC(=S)NNC(=O)c1ccc([N+](=O)[O-])cc1,–,28.2 µM (active)
CCCCOC(=O)CSc1ncnc2sc3c(c12)CCC(C)C3 (stereo not given),67.1%,–
OC(COc1ccc(CN2CCSCC2)cc1)CN1CCCCC1 (stereo not given),-8.63%,–
O=C(CSc1ncc(S(=O)(=O)c2ccc(Br)cc2)c(=O)[nH]1)Nc1ccc2c(c1)OCCO2,-23.6%,–
Cc1ccc(OCC(=O)OCc2cc(=O)n3nc(C4CC4)sc3n2)cc1,-10.7%,–
Cc1ccc(CNC(=O)c2cccnc2Cl)cc1,-11.1%,–
Cc1n[nH]c(=O)n1-c1ccc(Oc2ccccc2)cc1,-11%,–
CCc1ccccc1OCCSc1nc(-c2cccs2)nc2cc(=O)[nH]n12,-14.3%,–
COc1ccc(NC(=O)CN(C)C(=O)c2n[nH]c3ccccc23)cc1,-9.29%,–
COc1ccc(CC(=O)NCCc2sc3nc(-c4ccc(OC)cc4)nn3c2C)cc1,-20.8%,–
CCOc1cccc(-c2nn3c(-c4ccccn4)nnc3s2)c1,–,79.4 µM (active)
COc1ccc(N2CCN(C(=O)CN3C(=O)COc4ccccc43)CC2)cc1,-15%,–
CC1=C(C(=O)OCC(C)C)C(c2ccc(OCc3ccccc3)cc2)N2C(=O)CCSC2=N1 (stereo not given),-15.6%,–
CCc1cccc(NC(=O)c2cc(-c3ccccc3)n[nH]2)c1,-2.76%,–
CCc1nccn1S(=O)(=O)c1cc(Br)ccc1Br,-1.49%,–
COc1cccc(OC)c1C(=O)N1CCN(Cc2cccnc2)CC1,–,5.01 µM (active)
CCN(CC)S(=O)(=O)c1ccc(C(=O)N=c2sc3cccc(OC)c3n2C)cc1,7.09%,–
COc1ccc(Cc2nnc(N/N=C/c3ccccc3O)[nH]c2=O)cc1OC,–,28.2 µM (active)
Cc1cccc(Nc2nc(C)nc(N)c2S(=O)(=O)c2ccccc2)c1,-11.2%,–
O=C(Cn1nc(Cc2cccnc2)c2ccccc2c1=O)N1CCN(c2ccccc2F)CC1,-17.9%,–
CCC(=O)c1ccc(OCC(O)Cn2nc(C)c(C(C)=O)c2C)cc1 (stereo not given),-28.5%,–
COc1ccccc1Nc1cc(C(=O)NCCCN(C)C2CCCCC2)c2ccccc2n1,-23.3%,–

Structure (SMILES),"activity change, negative = inhibition",Potency
N#Cc1c(-c2ccc(Cl)cc2)c2c([nH]c1=S)CCCC2,-20.6%,–
CN=C1S/C(=C\c2c(OC)cc(OC)cc2OC)C(=O)N1C,-4.79%,–
O=C(OC12CC3CC(CC(C3)C1)C2)c1ccc(NCc2cc(O)ccc2O)cc1,–,56.2 µM (active)
C=CCn1c(=S)sc2c(=O)[nH]c(C)nc21,-6.04%,–
S=C(c1ccc(-c2ccccc2)o1)N1CCCCC1,–,20 µM (active)
CCOC(=O)c1cccc(NC(=O)C(Cc2ccccc2)NS(=O)(=O)c2cccc3nsnc23)c1 (stereo not given),-25.7%,–
Cc1cc(C(=O)N/N=C/c2cc([N+](=O)[O-])cc(C)c2O)n[nH]1,–,44.7 µM (active)
Cc1noc(/C=C/N(C)C)c1S(=O)(=O)N1CCCC(C(=O)Nc2cccc(F)c2)C1 (stereo not given),0.662%,–
COc1ccc(CN2CCCC(N3CCc4ccccc4C3)C2)c(O)c1 (stereo not given),-25.6%,–
COc1ccc(-c2nc(S(=O)(=O)c3ccccc3)c(N3CCCCC3)o2)cc1,-10%,–
COc1ccc(NC(=O)c2sc3nc(-c4cc5cccc(OC)c5oc4=O)[nH]c(=O)c3c2C)cc1,-15.1%,–
CSc1ccc(/C=N/N2CCN(Cc3ccccc3Cl)CC2)cc1,–,25.1 µM (active)
CCOC(=O)C1(CCOc2ccccc2)CCN(Cc2cc(OC)cc(OC)c2)CC1,-11.6%,–
CSc1ncc(Cl)c(C(=O)Nc2ccc(S(=O)(=O)N3CCCC(C)C3)cc2)n1 (stereo not given),-21.5%,–
Cc1cc(C)c2oc(-c3cccc(NC(=O)c4cccc(F)c4)c3C)nc2c1,-10.8%,–
COc1ccc(-c2noc(CSc3nnc(-c4ccccc4)n3-c3ccc(F)cc3)n2)c(OC)c1,-32.3%,–
Cc1ccc(Cl)cc1NC(=O)CSc1nc2ccccc2nc1Cc1ccccc1,-0.649%,–
CCCCCn1c(=O)[nH]c2cc(C(=O)Nc3ccc(F)cc3)ccc2c1=O,-2.39%,–
O=S(=O)(c1ccc2c(c1)OCCCO2)N1CCN(S(=O)(=O)c2c(F)cccc2F)CC1,-14.4%,–
C#CCOCCOCCOCCNc1nc(N2CCN(C(=O)[C@H](CCCCN)n3cc([C@@H](N)C(C)CC)nn3)CC2)nc(N2CCN(C(=O)[C@H](Cc3ccc(O)cc3)n3cc([C@@H](N)C(C)CC)nn3)CC2)n1 (stereo not given in full),–,44.7 µM (active)
COc1cc(OC)c(C(=O)Nc2ccccc2-c2ccccc2)cc1OC,-24%,–
Cc1nc(COc2cccc(Cl)c2)sc1C(=O)/C=C/N(C)C,-23.5%,–
CC(C)NC(=O)c1nn(-c2ccccc2F)nc1CO,-10.1%,–
O=S(=O)(c1cccs1)N1CCN(CCOc2ccccc2)CC1,-7.9%,–
Cc1ccc(C)c(N2CCN(Cc3nnc(-c4ccccc4)o3)CC2)c1,-4.79%,–
